In the library only some 15% were active in any assay of this set; here they are far more common.
RORgamma inh: blocks mouse ROR gamma transcriptional activity; AID 2551; Potency, µM (highest dose often 53.6 µM), for inactives: at the top dose activity change, negative = inhibition, hits mostly inhibitors; Drosophila S2 Gal4-RORgamma UAS-luciferase reporter, 20 h; P51450; 310,000 tested, 5.4% active; further: nearly all actives have a fitted effect of over 60% in size
Target sequence (P51450 whole entry, looked up, the tested form may be a part): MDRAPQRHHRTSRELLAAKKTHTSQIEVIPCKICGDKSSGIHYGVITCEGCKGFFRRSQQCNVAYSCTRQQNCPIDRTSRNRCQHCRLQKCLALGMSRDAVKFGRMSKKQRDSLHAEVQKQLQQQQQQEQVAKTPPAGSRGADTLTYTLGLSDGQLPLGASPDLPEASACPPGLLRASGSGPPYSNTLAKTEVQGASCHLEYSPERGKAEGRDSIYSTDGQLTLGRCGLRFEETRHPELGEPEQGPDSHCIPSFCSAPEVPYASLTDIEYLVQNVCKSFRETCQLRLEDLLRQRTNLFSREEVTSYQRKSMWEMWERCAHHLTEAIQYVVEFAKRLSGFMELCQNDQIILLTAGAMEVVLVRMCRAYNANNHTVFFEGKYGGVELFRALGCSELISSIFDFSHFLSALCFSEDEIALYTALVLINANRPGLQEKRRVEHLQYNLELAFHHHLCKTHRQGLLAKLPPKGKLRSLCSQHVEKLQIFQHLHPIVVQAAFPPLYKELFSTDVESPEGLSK
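Using a luciferase readout, inhibitors were identified by reduced reporter activity in Drosophila cells coexpressing a copper-inducible Gal4–ROR gamma fusion and UAS-driven Photinus luciferase, incubated 20 hr after 700 uM copper sulfate.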
ALOX12 inh: inhibitors of human 12S-lipoxygenase ALOX12; P18054; purified 12hLO, xylenol orange hydroperoxide absorbance; Potency, µM (doses to about 108 µM), inactives show at the top dose activity change, negative = inhibition, usual class: inhibitors; 580,000 tested, 1.1% active; AID 1671190
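Purified human 12hLO (150 nM final) in 25 mM Hepes, 0.01% Triton X-100, pH 7.0 was preincubated 15 min at room temperature with compound. Then 40 uM arachidonic acid was added, 30 min. Hydroperoxide was read by Fe-XO absorbance ratio 573/405 nm.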
TDP1 cell CPT: DT40-hTDP1 cell growth loss with CPT; chicken DT40 Tdp1-/-;hTDP1 cells + 20 nM CPT, ATP luminescence, 48 h; Potency, µM (series often up to 46.2 µM), for the others: top-dose activity change, negative = growth inhibition, actives largely listed as inhibitors; 420,000 tested, 12% active; AID 686979; further: nearly all actives have a fitted effect of over 55% in size
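Chicken DT40 Tdp1-/- cells stably complemented with human TDP1 were seeded at 400 cells/well in medium containing 20 nM camptothecin, exposed to pin-transferred compounds, and grown at 37 °C for at least 48 hr. Viability was read as ATP luminescence.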
Gal4-VP16 FLuc: inhibits Gal4-VP16 luciferase reporter, ROR gamma counter-screen; Drosophila S2 Gal4-VP16 UAS-luciferase, luminescence, 20 h; 310,000 tested, 3.5% active; Potency, µM (doses to about 53.6 µM), for the others: top-dose activity, negative = inhibition, usual class: inhibitors;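 further: Gal4-VP16 expression switched on by copper sulfate through the metallothionein promoter; nearly all actives have a fitted effect of over 50% in size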
TDP1 cell noCPT: qHTS for Inhibitors of human tyrosyl-DNA phosphodiesterase 1 (TDP1): qHTS in cells in absence of CPT; DT40 Tdp1-/- hTDP1 cells, no CPT, ATP luminescence, 48 h; Potency, µM (titrated, usually from 46.2 µM), without a hit: top-dose activity change, negative = growth inhibition, actives largely listed as inhibitors; 420,000 tested, 15% active; AID 686978, 2013; further: nearly all actives have a fitted effect of over 55% in size
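No-CPT arm: Tdp1-/-;hTDP1 DT40 cells (400/well) plus compounds, incubated ≥48 hr at 37 °C. Readout CellTiter-Glo luminescence.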
ELG1 repair inh: blocks ELG1-dependent DNA repair in HEK293T cells | HEK293T ELG1-luciferase reporter, luminescence, 16 h; DNA damage induced by 5-fluorouridine | Potency, µM (highest dose often 46.1 µM), inactives show at the highest dose activity change, negative = inhibition, actives largely listed as inhibitors | 330,000 tested, 2.3% active; further: nearly all actives have a fitted effect of over 55% in size
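Step one: seed 2,000 cells per well. Step two: pin-transfer compound or DMSO alongside 5-fluorouridine. Step three: incubate 16 hr, 37 °C, 5% CO2. Step four: add ONE-Glo, wait 30 min, read luminescence.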
Starred values were filed as active, the others as inactive; u = inconclusive; x = no result shown; [ ] = remark or other dose. The call rests on the fitted dose curve; in most records, active means well fitted curve in the direction sought with a large enough effect; inconclusive means small, poorly fitted or top-dose-only effect, or another doubt; inactive means no such curve, though single readings can be large; an effect the other way counts as inactive or inconclusive. On the % scale 0 is the no-effect control and ±100 the full control effect; potency means the concentration at half of the fitted maximal effect.

SMILES	RORgamma inh	ALOX12 inh	TDP1 cell CPT	Gal4-VP16 FLuc	TDP1 cell noCPT	ELG1 repair inh
CC1=CC(=O)C=C/C1=C(/c1ccc(O)cc1C)c1ccccc1S(=O)(=O)O	x	u	-3.1%	x	-15.7%	-3.7%
COCCCn1c(SCc2ccccc2)nc2cc(OC)c(OC)cc2c1=N	u	-7.3%	23.1µM*	u	u	16.4µM*
COc1ccc(OC)c(C(C)NC(C)=O)c1 (configuration not stated)	10.0%	-28.9%	-6.4%	-1.6%	0.9%	13.6%
CC(=O)NCCNc1nc2cc(-c3ccccc3)sc2c(=O)n1C	x	-4.9%	u	x	u	x
Cc1ccc(-c2noc(CCCc3nc(-c4cccnc4)no3)n2)nn1	x	12.7%	x	x	x	x
CCOC(=O)[C@]12CCCC=C1N(Cc1ccccc1)C(=O)[C@H](CC(=O)NCCCCc1ccccc1)C2	x	-11.3%	u	x	u	x
Cc1cc(NC(=O)c2ccc3c(c2)N(C)C2CCCCCN2C3=O)ccc1Br (configuration not stated)	x	9.1%	x	x	x	x
Cc1ccc(NC(=O)c2cccc(NC(=O)N3CCSc4ncccc43)c2)cc1F	x	u	-18.6%	x	-24.8%	x
CCN=C1S/C(=C\c2cn(C(C)=O)nc2-c2ccccc2)C(=O)N1CC	-15.4%	-10.3%	16.4µM*	0.0%	u	u
O=C(Cn1c(=O)oc2cc(S(=O)(=O)N3CCCCCC3)ccc21)Nc1ccc(F)cc1F	x	-4.6%	u	x	u	x
CCCNC(=O)C1(C)CCCN(C(=O)c2cc(C)nn2C(C)(C)C)C1 (configuration not stated)	x	4.8%	11.6µM*	x	u	x
CC(=O)C1=C(O)C(=Cc2ccccc2)OC1=O	x	14.1µM*	1.8%	x	u	x
CC(=O)c1ccc2c(c1)C1C=CCC1C(c1cc3c(cc1Br)OCO3)N2 (configuration not stated)	x	u	3.66µM*	x	4.61µM*	-1.0%
CCc1nnc(NC(=O)CCC(=O)N2CCN(CCOc3ccc(C)cc3)CC2)s1	21.2%	1.4%	-25.5%	-0.6%	u	23.1µM*
CC(=O)Nc1ccc(NC(=O)COC(=O)c2c(C)nn(-c3ccccc3)c2C)cc1	21.7%	-34.9%	u	1.5%	u	-25.3%
CCOC(=O)C(C#N)C(c1ccco1)c1ccccc1OC (configuration not stated)	x	-39.0%	x	x	x	x
S=C1NC2(CCCCC2)N=C1c1ccccc1	3.16µM*	-15.2%	u	3.55µM*	u	16.9%
COC(=O)c1cn(C(=O)c2ccc3c(c2)OCO3)c2ccccc12	x	2.1%	u	x	16.4µM*	x
Cc1ccc(-n2c(CNc3ccc(C)c(Cl)c3)n[nH]c2=S)cc1	2.51µM*	44.7µM*	u	-16.6%	u	-16.9%
O=C(CSc1ncccc1C(=O)Oc1ccccc1Cl)Nc1ccc(C(F)(F)F)cc1Cl	x	-22.2%	u	x	23.1µM*	x
O=C(COc1ccccc1)Nc1ccc(-c2nnc(-c3ccco3)o2)cc1	-5.1%	0.0%	-0.2%	-2.9%	-7.1%	24.2%
COc1cccc(C(=O)c2sc(Nc3ccc(F)c(Cl)c3)nc2N)c1	x	-13.3%	2.0%	x	-15.7%	x
COc1ccccc1-c1noc2nc(OCc3ccc(F)cc3)ccc12	x	10.6%	x	x	x	x
Cc1ccc(OCC(=O)N2CCC3(CC2)CC(=O)c2ccccc2O3)cc1	x	-3.9%	20.6µM*	x	13µM*	-17.8%
CC(Sc1nc2nc[nH]c2c(=O)[nH]1)C(=O)Nc1ccc(F)cc1 (configuration not stated)	x	22.4%	x	x	x	x
SMILES	RORgamma inh	ALOX12 inh	TDP1 cell CPT	Gal4-VP16 FLuc	TDP1 cell noCPT	ELG1 repair inh
COc1ccc(/C=N/NC(=O)c2c(C)n(C)c3ccc(OC)cc23)c(OC)c1	u	-4.1%	-26.0%	-1.9%	u	-14.3%
COc1cc(-c2nc(S(=O)(=O)c3ccc(Br)cc3)c(N3CCOCC3)o2)cc(OC)c1OC	x	u	11.6µM*	x	8.2µM*	x
CCOC(=O)c1c(S(=O)(=O)N2CCc3ccccc32)c(C)n(C)c1C	-3.2%	0.3%	23.1µM*	1.4%	u	8.0%
O=C(O)CSc1nnc(COc2ccc(Br)cc2)n1-c1ccccc1	-1.1%	u	-1.1%	1.0%	-1.7%	u
COc1ccc(CNC(=O)CCCN2C(=O)CSc3c2c(C)nn3-c2ccccc2)c(OC)c1	x	u	u	x	16.4µM*	x
O=C(COc1ccc(F)cc1)N1CCC2(CC1)NC(=O)N(c1ccc(F)cc1)N2	x	2.51µM*	x	x	x	x
Cc1ccc(-c2ccnc3nc(-n4cccc4)nn23)o1	-13.3%	-10.6%	14.6µM*	-3.0%	20.6µM*	-8.6%
Cc1cccc(NC(=S)NC2CC3CCCC(C2)N3Cc2ccccc2)c1C (configuration not stated)	14.1µM*	-11.5%	16.4µM*	u	u	-0.2%
Cc1ccc(C)c(N(CC(=O)Nc2ccccc2C(=O)NCc2ccco2)S(=O)(=O)c2ccccc2)c1	3.0%	-20.1%	u	3.9%	16.4µM*	23.1µM*
CC1=C/C(=C(\c2ccc(O)c(C)c2)c2ccccc2S(=O)(=O)O)C=CC1=O	-0.1%	6.31µM*	1.5%	-10.5%	-4.7%	8.7%
Cc1ccc2nc(NC(=O)c3nc(SCc4ccccc4C)ncc3Cl)sc2c1	x	-5.0%	-29.1%	x	16.4µM*	x
COc1ccccc1CNc1nc(NCc2ccc(C)cc2C)c2sccc2n1	x	x	4.61µM*	x	9.2µM*	x
O=[N+]([O-])c1cc2ncccc2c2ncccc12	x	-13.3%	6.51µM*	x	4.61µM*	x
CCN(CC(=O)Nc1ccc2c(c1)OCCO2)Cc1cc(=O)n2ccsc2n1	-5.9%	-2.0%	1.1%	2.8%	2.2%	u
Brc1ccc2nc(-c3ccco3)c(CC3CCCCC3)n2c1	x	15.8µM*	u	x	u	x
Cn1c(-c2ccco2)n[nH]c1=S	u	u	9.3%	-2.6%	-1.7%	12.2%
Nn1cnc2c(c1=O)C1(CCCCC1)Cc1ccccc1-2	26.2%	-11.8%	9.2µM*	-1.6%	8.2µM*	-4.1%
COc1ccccc1-c1nc(S(=O)(=O)c2ccc(Cl)cc2)c(N2CCCCCC2)o1	x	-1.2%	16.4µM*	x	16.4µM*	x
c1coc(C2Nc3ccccc3C3OCCC23)c1 (configuration not stated)	29.8%	82.8%	2.5%	-2.8%	-4.9%	u
